According to PubChem BioAssay (NCI):
The panel holds about 83,000 compounds, 20% with a hit somewhere; the sample as a whole holds those more often.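 The test compound was applied at a single concentration to cells in 96-well plates for 48 hours, and percent growth was recorded.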 Unmarked numbers belong to inactive results. Calls of active or inactive are those of the source. How the source made its calls: active means growth percent below 10; inactive means the rest.

system: MDA-MB-468 breast; experiment: NCI-60 one-dose screen, 48 h (100 = growth as untreated, 0 = no growth, -100 = all killed); details: 10 µM unless noted

For `CCCNNC(=O)c1ccc(-c2ccc(NC(=O)CCCCCCC(=O)N[C@H](C(=O)N3C[C@H](O)C[C@H]3C(=O)N[C@@H](C)c3ccc(-c4scnc4C)cc3)C(C)(C)C)cc2)cc1`, which growth is on record?
Its growth is -10.1% (active).

With `Cn1cc(-c2csc(-c3cn(C(=O)OC(C)(C)C)c4ccccc34)n2)c2ccnc(Cl)c21` as the compound, how does the growth read?
Its growth is 44.8%.

Which growth does the source give for `Oc1ccc(N=Nc2ccc(Br)cc2)c(O)c1` here?
Its growth is 15.4%.
